According to PubChem BioAssay (NCATS):
Results filed as inconclusive are left out. Where a call stands in place of a potency, no number is given. Active and inactive are the calls of the source. Calls follow the shape of the dose curve; as a rule, active = well fitted cell-killing curve with a large enough effect; inconclusive = small, poorly fitted or top-dose-only effect; inactive = flat fitted curve, though single readings scatter. Numbered stars: 1 amine (or outer) side, 2 acyl side, 3 side chain; on linkers, the order of the positions; unused ones are H or OH. Bridge positions count the residues as written; N and C are the ends. Square brackets hold non-standard residues; d marks the D form. Peptide text beside a SMILES is read from it. I, II: the chains in the order shown. Actinocin(9to1) = Cc1c2oc3c(C)ccc(C(=O)[*:1])c3nc-2c(C(=O)[*:2])c(N)c1=O; NMeV = CN[C@H](C(=O)O)C(C)C; Sar = CNCC(=O)O

Assay: Cell Viability - LYMP2-020 (AID 986); also: nearly all actives have a fitted effect of over 55% in size
Settings: series mostly up to 92.2 µM
Excerpt: NIH Chemical Genomics Center [NCGC]
NIH Molecular Libraries Screening Centers Network [MLSCN]
National Institutes of Environmental Health Sciences [NIEHS]
National Toxicology Program [NTP]
We have developed a 1536-well cell-based assay for quantitative high throughput screening (qHTS) against a number of cell lines to determine in vitro cytotoxicity of small molecules. This particular assay uses a human lymphoblastoid cell line (LYMP2-020) purchased from Coriell Institute for Medical Research.
NCGC Assay Protocol Summary:
The CellTiter-Glo luminescent cell viability assay (Promega) is a homogeneous method to measure the number of viable cells in culture. The end point readout of this assay is based on quantitation of intracellular ATP, an indicator of metabolic activity, using the luciferase reaction. Luciferase catalyzes the oxidation of beetle Luciferin to oxyluciferin and light in the presence of ATP. The luminescent signal is proportional to amount of ATP present.
Using the CellTiter-Glo luminescent cell viability assay, the amount of cellular ATP was measured in the lymphoblastoid cell line with complete culture medium following compound treatment for 24 hours. The assay was performed in opaque white Kalypsys 1536-well plates. In the screen, tetraoctylammonium bromide was used as positive control. Library compounds were measured for their ability to cause acute toxicity in the cell line, as reflected by a decrease in intracellular ATP levels, in a concentration-dependent manner. […] AC50 values were determined from concentration-response data modeled with the standard Hill equation.
qHTS protocol for CellTiter Glo lymphoblastoid cellular assay
[Step] [Parameter] [Value] [Description]
1. Reagent; 5 uL; 2500 lymphoblastoid cells/well
2. Time; 5 hr; 37 C incubation
4. Controls; 23 nL; Tetraoctylammonium bromide 6.4pM to 92 uM
5. Time; 24 hr; 37 C incubation
6. Reagent; 5 uL; CellTiter Glo reagent
7. Time; 30 min; Room Temperature
8. Detection; Luminescence; Viewlux plate reader
Keywords: cell viability, cytotoxicity, lymphoblastoid cell line, luminescence, NTPHTS, NTPHTS_NCGC, NIEHS, DSSTox, MLSMR, MLSCN, NIH Roadmap, qHTS, NCGC
Potency is read from the fitted curve at half-maximal effect.

Row | SMILES | Potency
1 | CN(C)/N=N/c1nc[nH]c1C(N)=O | inactive
2 | CC(O)C(=O)O (centres undefined) | inactive
3 | COc1cccc2c1C(=O)c1c(O)c3c(c(O)c1C2=O)C[C@@](O)(C(C)=O)C[C@@H]3O[C@H]1C[C@H](N)[C@H](O)[C@H](C)O1 | 0.501 µM (active)
4 | COc1cccc2c1C(=O)c1c(O)c3c(c(O)c1C2=O)C[C@@](O)(C(=O)CO)C[C@@H]3O[C@H]1C[C@H](N)[C@H](O)[C@H](C)O1 | 0.316 µM (active)
5 | C[C@]12CC[C@@H]3c4ccc(O)cc4CC[C@H]3[C@@H]1CC[C@@H]2O | inactive
6 | CC(C)(C)CC(C)(C)c1ccc(OCCOCC[N+](C)(C)Cc2ccccc2)cc1 | 25.1 µM (active)
7 | CC(=O)Oc1ccc(C(c2ccc(OC(C)=O)cc2)c2ccccn2)cc1 | inactive
8 | Nc1ccc(C(=O)O)cc1 | inactive
9 | Cc1c2oc3c(C)ccc(C(=O)N[C@@H]4C(=O)N[C@H](C(C)C)C(=O)N5CCC[C@H]5C(=O)N(C)CC(=O)N(C)[C@@H](C(C)C)C(=O)O[C@@H]4C)c3nc-2c(C(=O)N[C@@H]2C(=O)N[C@H](C(C)C)C(=O)N3CCC[C@H]3C(=O)N(C)CC(=O)N(C)[C@@H](C(C)C)C(=O)O[C@@H]2C)c(N)c1=O (I: T[dV]P[Sar][NMeV] / II: T[dV]P[Sar][NMeV]; ester I:1-I:C, II:1-II:C; linker I:N-II:N via Actinocin(9to1)) | 0.0063 µM (active)
10 | O=C(O)CCCCC(=O)O | inactive
11 | Oc1ccc(O)cc1 | 50.1 µM (active)
12 | CC/C(=C(/CC)c1ccc(O)cc1)c1ccc(O)cc1 | inactive
13 | Oc1c(Cl)cc(Cl)cc1Sc1cc(Cl)cc(Cl)c1O | 31.6 µM (active)
14 | COC1=CC(=O)C[C@@H](C)[C@]12Oc1c(Cl)c(OC)cc(OC)c1C2=O | inactive
15 | O=c1ccc2ccccc2o1 | inactive
16 | C=CCc1ccc(O)c(OC)c1 | inactive
17 | O=C1OC(c2ccc(O)cc2)(c2ccc(O)cc2)c2ccccc21 | inactive
18 | CCCCCCc1ccc(O)cc1O | inactive
19 | NC(=NCCCCCCN=C(N)/N=C(\N)Nc1ccc(Cl)cc1)/N=C(\N)Nc1ccc(Cl)cc1 | 39.8 µM (active)
